Source: PubChem BioAssay (National Center for Advancing Translational Sciences (NCATS))
FH mod: Identification of activators of human fumarate hydratase by quantitative high-throughput screening. FH coupled MDH/diaphorase resazurin fluorescence, 15 min. hit rate 0.22% among 54,000. Potency, µM (series often up to 79.9 µM), without a hit: top-dose activity change, negative = inhibition, most hits filed as inhibitors. AID 1347055, 2019; further: potency means the concentration at half of the fitted maximal effect; on the % scale 0 is the no-effect control and ±100 the full control effect; the screen sought activators but most active calls are inhibition curves; nearly all actives have a fitted effect of over 45% in size
HTT-AS promoter: activates huntingtin-antisense promoter activity | HEK293 HTT-AS promoter firefly luciferase reporter, 24 h; response scale: percent change from vehicle, -100% = no light | Potency, µM (highest dose often 57.5 µM), for inactives: top-dose activity change, positive = activation, usual class: activators | hit rate 0.24% among 48,000 | AID 1508624; further: potency means the concentration at half of the fitted maximal effect; nearly all actives have a fitted effect of over 55% in size
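Quantitative HTS used concentration series of up to 57.5 uM final on HEK293 luciferase reporter cells, 24 h at 37 degrees C. Readout was Dual-Glo firefly luminescence.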
NTMT1 inhibitor: blocks human N-terminal methyltransferase 1 activity; Q9BV86; NTMT1 MTase-Glo SAH luminescence, purified enzyme; Potency, µM (highest dose often 114 µM), inactives show top-dose activity change, negative = inhibition, hits mostly inhibitors; hit rate 2.5% among 59,000; AID 1645870;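 further: potency means the concentration at half of the fitted maximal effect; plate controls were DMSO vehicle for no effect and no enzyme for full effect; nearly all actives have a fitted effect of over 65% in size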
HTT prom inh: inhibits huntingtin promoter activity | HEK293 HTT promoter firefly luciferase reporter, 24 h | Potency, µM (titrated, usually from 57.5 µM), inactives show at the highest dose activity change, negative = inhibition, usual class: inhibitors | hit rate 0.93% among 48,000 | AID 1508623; further: potency means the concentration at half of the fitted maximal effect; nearly all actives have a fitted effect of over 50% in size
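Firefly luciferase signal from promoter-reporter HEK293 cells was scaled between vehicle (0%) and zero RLU (-100%). Compounds were tested at final concentrations of up to 57.5 uM over 24 h at 37 degrees C. PTC124 at 50 uM final served as control inhibitor.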
GALK inh: GALK (human) enzyme inhibition | P51570 | recombinant GALK, Kinase-Glo ATP luminescence, 1 h | Potency, µM (series often up to 57.5 µM), for inactives: top-dose activity, negative = inhibition, actives largely listed as inhibitors | 44,000 tested, under 10 active | AID 1347072;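 further: plate controls were full GALK reaction for no effect and reaction lacking GALK for full effect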
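Luminescent ATP-depletion readout (Kinase-Glo Plus, 10 min) after 1 h RT reaction of 5 nM GALK, 35 uM ATP, 100 uM galactose, pH 8.0 HEPES buffer. Decreased kinase activity scored as inhibition.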
Sfp qHTS opt: inhibits purified B. subtilis Sfp PPTase. shares compounds with NTMT1 inhibitor. purified Sfp PPTase enzyme activity, qHTS. Potency, µM (doses to about 114 µM), without a hit: at the top dose activity change, negative = inhibition, actives largely listed as inhibitors. hit rate 78% among 230
HM489 growth: reduces growth of B. subtilis HM489 strain. shares compounds with NTMT1 inhibitor. B. subtilis HM489 (acpS-) growth, BacTiter-Glo, 5 h. AID 540353. Potency, µM (doses to about 114 µM), without a hit: at the top dose activity change, negative = inhibition, most hits filed as inhibitors. hit rate 50% among 220
Sfp PPTase gel: Sfp PPTase inhibition, gel-based detection; shares compounds with NTMT1 inhibitor; purified Sfp PPTase, gel-based product detection; Potency, µM (doses to about 250 µM), without a hit: top-dose activity change, negative = inhibition, hits mostly inhibitors; hit rate 54% among 220
Sfp SAR2: Sfp phosphopantetheinyl transferase inhibition, SAR round 2. purified Sfp enzyme, PPTase activity, qHTS. shares compounds with NTMT1 inhibitor. hit rate 87% among 230. Potency, µM (highest dose often 57.1 µM), for the others: at the top dose activity change, negative = inhibition, usual class: inhibitors. AID 602370
hGST ctr: hGST A1-1 enzyme inhibition, Sfp SAR counter-screen; hGST A1-1 enzyme activity counter-screen, qHTS; shares compounds with NTMT1 inhibitor; Potency, µM (titrated, usually from 114 µM), without a hit: top-dose activity change, negative = inhibition, most hits filed as inhibitors; 55 tested, under 10 active
HSD17B4 inh: counter-screen for HPGD inhibitors: human HSD17B4 inhibition; shares compounds with NTMT1 inhibitor; purified HSD17B4, estradiol/NAD+, NADH fluorescence; Potency, µM (series often up to 57.1 µM), for inactives: top-dose activity change, negative = inhibition, most hits filed as inhibitors; hit rate 10% among 230; AID 743187
ALDH1A1 counter: ALDH1A1 (human) inhibition, HPGD counter-screen; recombinant ALDH1A1, NADH fluorescence, propionaldehyde/NAD+; shares compounds with NTMT1 inhibitor; hit rate 93% among 230; Potency, µM (highest dose often 57.1 µM), without a hit: top-dose activity change, negative = inhibition, hits mostly inhibitors
Target sequence (P00352 whole entry, looked up): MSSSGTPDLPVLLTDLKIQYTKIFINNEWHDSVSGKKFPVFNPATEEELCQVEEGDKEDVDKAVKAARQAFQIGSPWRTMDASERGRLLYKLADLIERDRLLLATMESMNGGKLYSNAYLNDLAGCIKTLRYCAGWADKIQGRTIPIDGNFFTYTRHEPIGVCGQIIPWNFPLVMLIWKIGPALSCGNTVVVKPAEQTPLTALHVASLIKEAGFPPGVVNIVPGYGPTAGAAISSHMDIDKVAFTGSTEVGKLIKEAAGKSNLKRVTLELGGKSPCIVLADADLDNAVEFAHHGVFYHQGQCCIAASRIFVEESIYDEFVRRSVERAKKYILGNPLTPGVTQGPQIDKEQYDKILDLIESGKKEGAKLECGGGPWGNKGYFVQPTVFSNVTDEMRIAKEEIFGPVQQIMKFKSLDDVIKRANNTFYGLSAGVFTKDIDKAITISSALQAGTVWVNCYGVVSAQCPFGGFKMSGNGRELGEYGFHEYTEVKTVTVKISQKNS
NNMT inh: human NNMT inhibition, NTMT1 counter-screen; shares compounds with NTMT1 inhibitor; NNMT MTase-Glo luminescence, SAH detection; Potency, µM (series often up to 57.1 µM), without a hit: top-dose activity, negative = inhibition, most hits filed as inhibitors; hit rate 10% among 120; AID 1645878
* marks the source's active call; other numbers are inactive results; ? = inconclusive; · = no result given; ! = not confirmed by another sample; [ ] = another dose, or the depositor's remark. Shown are actives, neighbours in structure and some others; about 2.5% of the full set was active somewhere. The call rests on the fitted dose curve; in most records, active means well fitted curve in the direction sought with a large enough effect; inconclusive means small, poorly fitted or top-dose-only effect, or another doubt; inactive means no such curve, though single readings can be large; an effect the other way counts as inactive or inconclusive.

SMILES	FH mod	HTT-AS promoter	NTMT1 inhibitor	HTT prom inh	GALK inh	Sfp qHTS opt	HM489 growth	Sfp PPTase gel	Sfp SAR2	HSD17B4 inh	ALDH1A1 counter	others
FC(F)(F)c1cccc(N2CCN(C(=S)Nc3cccnc3)CC2)c1	·	·	?	·	·	?	?	-57%	41µM*	-19%	11µM*
Cc1ccc(OCCn2c(CCNC(=O)CCN3CCCCC3)nc3ccccc32)cc1	·	·	0%[57.5 µM]	·	·	·	·	·	·	·	·
CC(=O)c1ccc(N2CCN(C(=S)Nc3cc(C)ccn3)CC2)cc1	·	·	?	·	·	5.9µM*	17µM*	5µM*	1µM*	?	7.6µM*
O=C(O)c1ccc2c(c1)nc(Nc1cccc(Cl)c1)c1ccncc12	?	-11%	14µM*!	?	·	·	·	·	·	·	·	NNMT inh=?
Clc1ccccc1-c1ccc2ncnc(NCc3cccs3)c2c1	·	·	5%	·	·	·	·	·	·	·	·
FC(F)(F)c1ccc(N2CCN(C(=S)Nc3ccccn3)CC2)cc1	·	·	?	·	·	2.4µM*	21µM*	5µM*	0.58µM*	-11%	2.4µM*
O=C(Nc1ccc(Oc2ccccc2)cc1)c1ccc(F)c(S(=O)(=O)N2CCN(c3cccc(Cl)c3)CC2)c1	-8%	-44%	13%	?	0%	·	·	·	·	·	·
CN(C)CC1CCOC1(c1ccccc1)c1ccccc1 (stereo unspecified)	3%[20.6 µM]	·	5%[12.6 µM]	·	·	·	·	·	·	·	·
O=C(c1ccc2c(c1)ncn2-c1cccc(C(F)(F)F)c1)N1CCCCC1	·	·	0%[57.5 µM]	·	·	·	·	·	·	-12%	?
Cc1cc(C)nc(NC(=S)N2CCN(c3ccsc3)CC2)c1	·	·	·	·	·	5.9µM*	?	-77%	8.1µM*	?	22µM*
Cc1ccc2nc3sc(C(=O)N4CCCCC4)cc3cc2c1	·	·	0%[57.5 µM]	·	·	·	·	·	·	·	·
CC(=O)c1ccc(N2CCN(S(=O)(=O)c3ccc4c(c3)CCCN4C(C)=O)CC2)cc1	·	·	-4%	·	·	·	·	·	·	·	·
COc1ccc(NCc2cccn2-c2nnc(N3CCC(C)CC3)s2)c(OC)c1	?	-81%	-13%	?	0%	·	·	·	·	·	·
COc1cccc(CCN2C(=O)c3ccccc3NC2c2ccc(OC)c(COc3c(C)cc(NC(C)=O)cc3C)c2)c1 (stereo unspecified)	·	·	16%	·	·	·	·	·	·	·	·
